# In PubChem BioAssay (EPA / NIEHS):
# Values joined by “and” are separate entries in the source; they are usually repeats but may differ in a detail not shown here. Identical values can stand only once. Inconclusive results are not listed. Active and inactive are the calls of the source. Rule for the calls, unless noted: active = hit-call score of the fitted dose curve at least 0.9, where 1 is the maximum; inactive = score below 0.9.
# Experiments:
# [1] = CCTE_Padilla_ZF_144hpf_TERATOSCORE: (Legacy) CCTE's 144 Hour Post-fertilization zebrafish Assay Teratoscore, Padilla Lab (AID 2283679);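 for AC50: zebrafish embryos with chorions exposed by immersion from 6-8 hpf to 5 dpf with daily renewal; teratogenicity score from eye scoring of death hatching and malformations at 144 hpf; higher score means more developmental defects relative to DMSO baseline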
# Procedure, shortened: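 Larvae scored by eye at 144 hpf for death, hatching and malformations after a day in clean Hanks'. Before that, daily-renewed exposure at 80 uM (0.4% DMSO, 26C) from roughly 6-8 hpf through 5 dpf, 4 embryos per chemical.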
# [2] = CEETOX_H295R_MTT_cell_viability: Viability Assessment in the CeeTox HT-H295R MTT Assay (AID 2283718);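 for AC50: curve fitted both ways so AC50 may mark viability loss or gain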
# Procedure, shortened: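 Human H295R adrenal cells, prestimulated 48 h with 10 uM forskolin, were exposed 48 h to chemicals in 0.1% DMSO. Viability was measured in the same wells by MTT (0.5 mg/ml, 4 h, 37 C), absorbance 570/650 nm, as percent of controls.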
# [3] = tested on: Thyroperoxidase (TPO), gene 445522; assay: CCTE_Simmons_GUA_TPO: CCTE's Guaiacol Assay for Thyroperoxidase (TPO) Inhibition, Simmons Lab (AID 2283750; active = hit-call score of the fitted dose curve at least 0.9, where 1 is the maximum)
# Procedure, shortened: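 Porcine thyroid microsomes (25 ug) in 200mM potassium phosphate, preincubated 30 s at 37C with compound (8 concentrations, 5 nM–87.5 uM) and 35mM guaiacol; 1mM H2O2 starts reaction. Absorbance change at 450nm over first 80 s; loss of signal versus DMSO, three replicates.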
# [4] = STM_H9_OrnithineISnorm_perc: Stemina devTOX quickPredict H9 human embryonic stem cell (hESC)-based Assay for Ornithine (ORN) Metabolite Biomarker, Normalized (AID 2283712);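 note: ornithine released into spent medium during last day measured by mass spectrometry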
# Procedure, shortened: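 Metabolite endpoint from spent media of pluripotent H9 cells treated 72 h with daily re-feeding; ornithine measured by UPLC-HRMS against its 13C spike-in and referenced to the median 0.1% DMSO vehicle response.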
# [5] = STM_H9_CystineISnorm_perc: Stemina devTOX quickPredict H9 human embryonic stem cell (hESC)-based Assay for Cystine (CYSS) Metabolite Biomarker, Normalized (AID 2283713)
# Procedure, shortened: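 Normalized cystine level in conditioned medium from the final 24h of a 72h treatment of pluripotent H9 cells (daily media and compound renewal). Quantified by UPLC-HRMS with C13-labeled internal standard; scaled to median of 0.1% DMSO vehicle wells.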
# [6] = Tanguay_ZF_120hpf_ActivityScore_legacy: (Legacy) Oregon State University Tanguay Lab 120 Hour Post-fertilization zebrafish Assay Score for Activity (AID 2283742; active = hit-call score of the fitted dose curve at least 0.9, where 1 is the maximum;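 for AC50: dechorionated Tropical 5D wild-type zebrafish embryos held singly per well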)
# Procedure, shortened: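 Dechorionated 5D embryos, one per well, static exposure 6–120 hpf, 28C, sealed and dark; final DMSO 0.64% (vol/vol). Brightfield binary scoring of mortality plus 18 endpoints; gain-of-signal fit versus DMSO baseline.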
# [7] = target: Luciferin 4-monooxygenase (Photinus pyralis) (UniProt P08659); assay: CCTE_Simmons_QuantiLum_inhib_2: CCTE's Firefly Luciferase Inhibition Assay, Simmons Lab (AID 2283767; active = hit-call score of the fitted dose curve at least 0.9, where 1 is the maximum;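 for AC50: potency for inhibitors that lower luciferase luminescence relative to DMSO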)
# Luciferin 4-monooxygenase (Photinus pyralis), sequence (P08659 whole entry, looked up): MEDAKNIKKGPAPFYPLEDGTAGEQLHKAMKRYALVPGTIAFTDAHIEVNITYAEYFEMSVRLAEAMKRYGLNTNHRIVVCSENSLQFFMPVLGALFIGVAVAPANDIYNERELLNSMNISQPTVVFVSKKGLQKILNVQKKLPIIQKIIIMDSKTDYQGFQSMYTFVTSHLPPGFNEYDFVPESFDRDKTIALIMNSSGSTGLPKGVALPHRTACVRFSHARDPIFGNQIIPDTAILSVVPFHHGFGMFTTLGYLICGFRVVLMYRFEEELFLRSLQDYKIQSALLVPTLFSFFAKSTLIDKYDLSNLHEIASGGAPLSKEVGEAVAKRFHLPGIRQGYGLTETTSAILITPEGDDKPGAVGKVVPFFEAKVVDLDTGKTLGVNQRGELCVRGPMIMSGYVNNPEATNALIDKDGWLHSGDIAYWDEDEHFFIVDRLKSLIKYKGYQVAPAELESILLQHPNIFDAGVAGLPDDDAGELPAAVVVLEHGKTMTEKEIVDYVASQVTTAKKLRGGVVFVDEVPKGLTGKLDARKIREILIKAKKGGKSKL
# Procedure, shortened: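 Eight-point titrations of each chemical, 5 nM–87.5 uM final in 0.5% DMSO, were run in three biological replicates against recombinant luciferase for 30 min at 37C. Bioluminescence signal loss, read on reagent injection, gave the inhibition endpoint.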
# [8] = tested on: chicken Androgen Receptor (AR), gene 422165; assay: ATG_chAR_XSP1: Attagene TRANS-FACTORIAL Multi-Species (XSP1) HepG2 Assay for chicken Androgen Receptor (AR) (AID 2283768; active = hit-call score of the fitted dose curve at least 0.9, where 1 is the maximum)
# Procedure, shortened: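 Reporter mRNA read by RT-PCR with fluorescent labelling and capillary electrophoresis 24 h after chemical dosing of transiently transfected HepG2 cells. Chicken AR-Gal4 chimera, partially stimulated with 3 nM 6-alpha-fluorotestosterone; activity fitted upward relative to DMSO.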
# [9] = tested on: frog Androgen Receptor (AR), gene 399456; assay: ATG_frAR_XSP1: Attagene TRANS-FACTORIAL Multi-Species (XSP1) HepG2 Assay for frog Androgen Receptor (AR) (AID 2283770; active = hit-call score of the fitted dose curve at least 0.9, where 1 is the maximum)
# [10] = tested on: zebrafish Androgen Receptor (AR), gene 100005148; assay: ATG_zfAR_XSP1: Attagene TRANS-FACTORIAL Multi-Species (XSP1) HepG2 Assay for zebrafish Androgen Receptor (AR) (AID 2283771; active = hit-call score of the fitted dose curve at least 0.9, where 1 is the maximum)
# Procedure, shortened: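 Gain-of-signal versus DMSO was measured as reporter transcripts quantified by RT-PCR, fluorescent labelling and capillary electrophoresis after 24 h chemical exposure. The cells were HepG2 expressing a chimeric zebrafish AR-GAL4, co-stimulated with 3 nM 6-alpha-fluorotestosterone.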
# [11] = target: zebrafish Estrogen Receptor (ESR1), esr1 (gene 259252) (UniProt P57717); assay: ATG_zfER1_XSP1: Attagene TRANS-FACTORIAL Multi-Species (XSP1) HepG2 Assay for zebrafish Estrogen Receptor (ESR1) (AID 2283772; active = hit-call score of the fitted dose curve at least 0.9, where 1 is the maximum)
# zebrafish Estrogen Receptor (ESR1), esr1 (gene 259252), sequence (P57717 whole entry, looked up, the tested form may be a part): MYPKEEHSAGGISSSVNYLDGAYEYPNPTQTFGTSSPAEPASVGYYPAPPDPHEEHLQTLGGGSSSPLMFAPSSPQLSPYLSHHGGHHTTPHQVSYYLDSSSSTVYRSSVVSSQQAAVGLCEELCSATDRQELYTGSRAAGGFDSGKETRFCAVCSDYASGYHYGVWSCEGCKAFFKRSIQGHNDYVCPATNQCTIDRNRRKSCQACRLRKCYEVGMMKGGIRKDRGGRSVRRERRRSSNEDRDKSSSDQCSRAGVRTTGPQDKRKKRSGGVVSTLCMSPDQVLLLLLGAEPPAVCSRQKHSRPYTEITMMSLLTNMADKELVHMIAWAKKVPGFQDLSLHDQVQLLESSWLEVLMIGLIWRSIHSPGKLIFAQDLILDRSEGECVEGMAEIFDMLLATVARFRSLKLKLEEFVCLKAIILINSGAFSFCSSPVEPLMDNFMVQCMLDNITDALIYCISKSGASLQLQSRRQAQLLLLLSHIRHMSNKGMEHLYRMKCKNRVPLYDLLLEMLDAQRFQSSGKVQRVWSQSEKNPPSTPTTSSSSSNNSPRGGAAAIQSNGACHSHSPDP
# Procedure, shortened: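 Trans-activation readout: transfected zebrafish ER-Gal4 drives a UAS reporter in human HepG2 liver cells. After 24 h compound exposure (medium containing 3 nM 6-alpha-fluorotestosterone), induced reporter transcripts were quantified by RT-PCR with capillary electrophoresis, relative to DMSO.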
# [12] = tested on: zebrafish Estrogen Receptor (ESR2B), gene 317733; assay: ATG_zfER2b_XSP1: Attagene TRANS-FACTORIAL Multi-Species (XSP1) HepG2 Assay for zebrafish Estrogen Receptor (ESR2B) (AID 2283773; active = hit-call score of the fitted dose curve at least 0.9, where 1 is the maximum)
# Procedure, shortened: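 Multiplexed TRANS format in transfected HepG2 liver cells, chimeric NR-Gal4 from zebrafish ESR2B. 24 h dosing; medium contains 3 nM 6-alpha-fluorotestosterone. mRNA induction by RT-PCR/CE, positive direction vs DMSO.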
smiles,measurement,setting,value
COP(=S)(OC)SCN1C(=O)c2ccccc2C1=O,AC50,[1],52.6 µM (active)
same,outcome,[2],inactive
same,outcome,[3],inactive
CCCCCCCCCCCCCN1CC(C)OC(C)C1 (centres undefined),AC50,[1],90.1 µM (active)
same,outcome,[4],inactive
same,AC50,[5],2.78 µM (active)
same,outcome,[2],inactive
same,outcome,[6],inactive
O=[N+]([O-])c1ccc(Oc2ccc(Cl)cc2Cl)cc1,AC50,[1],7.79 µM (active)
same,AC50,[4],68.7 µM (active)
same,AC50,[5],29.8 µM (active)
same,outcome,[6],inactive
O=C(Nc1ccccc1)c1ccccc1I,AC50,[1],5.47 µM (active)
same,outcome,[2],inactive
same,AC50,[6],11.6 µM (active)
CC(C)(OOC(C)(C)c1ccccc1)c1ccccc1,AC50,[1],15.4 µM (active)
[Cl-].[Cl-].[Hg+2],AC50,[1],0.0826 µM (active)
same,AC50,[4],1.34 µM (active)
same,AC50,[5],0.882 µM (active)
same,AC50,[6],4.32 µM (active)
same,AC50,[3],389 µM (active)
same,AC50,[7],10.4 µM (active)
[O-][Cl+]O,outcome,[1],inactive
Cc1cccc(N)c1N,AC50,[1],57 µM (active)
same,AC50,[4],76.4 µM (active)
same,AC50,[5],79 µM (active)
same,AC50,[2],1.07 µM (active)
same,AC50,[6],44.5 µM (active)
same,AC50,[7],35.7 µM (active)
CCOC(=O)[C@]1(c2ccccc2)Oc2ccccc2[C@@H]1N,AC50,[1],4.92 µM (active)
same,outcome,[2],inactive
same,outcome,[6],inactive
same,outcome,[7],inactive
CC(C)(C)C(O)(CCc1ccc(Cl)cc1)Cn1cncn1 (centres undefined),AC50,[1],52 µM (active)
same,AC50,[4],79.1 µM (active)
same,AC50,[5],30.1 µM (active)
same,outcome,[2],inactive
same,outcome,[6],inactive
CC(O)CCO (centres undefined),outcome,[1],inactive
same,outcome,[6],inactive
ClC1=C(Cl)[C@]2(Cl)[C@H]3[C@H]([C@@H]4C=C[C@H]3C4)[C@@]1(Cl)C2(Cl)Cl,AC50,[1],976 nM (active) and 4.66 µM (active)
same,outcome,[4],inactive
same,outcome,[5],inactive
same,outcome,[6],inactive
COC(=O)Nc1nc2ccccc2[nH]1,AC50,[1],2.61 µM (active)
same,outcome,[4],inactive
same,AC50,[5],10 µM (active)
same,outcome,[7],inactive
Cn1cc(-c2ccccc2)c(=O)c(-c2cccc(C(F)(F)F)c2)c1,AC50,[1],57 µM (active)
same,AC50,[4],0.0803 µM (active)
same,outcome,[5],inactive
same,outcome,[2],inactive
OCCCBr,outcome,[1],inactive
same,outcome,[4],inactive
same,outcome,[5],inactive
same,outcome,[6],inactive
C[C@]12C=CC3=C4CCC(=O)C=C4CC[C@H]3[C@@H]1CC[C@@H]2O,AC50,[1],31 µM (active)
same,outcome,[2],inactive
same,outcome,[7],inactive
same,AC50,[8],0.00303 µM (active)
same,AC50,[9],0.0124 µM (active)
same,AC50,[10],0.0325 µM (active)
same,outcome,[11],inactive
same,outcome,[12],inactive
